# Data as given in ChEMBL document CHEMBL3988442, “University of Dundee, Small-Polar-MMV Screening Library” (2021).
# For some assays here: Results with a measured potency or affinity are listed apart.
# Legend:
# Parameters in all cases: scale not given: direction of the effect not stated beside the values
# [1] = biological target: Protein translocase subunit SecA (Escherichia coli (strain K12)) (UniProt P10408); assay: Assay to Identify E. coli SecA ATPase Inhibitors; assay type: functional; conditions: 30 µM
# [2] = biological target: T1, Ubiquitin-activating enzyme e1, putative (Leishmania donovani (strain BPK282A1)) (UniProt E9BSI1); assay: Leishmania donovani Ubiquitin Activating Enzyme (LdE1); assay type: functional; conditions: 30 µM
# T1 sequence (whole entry): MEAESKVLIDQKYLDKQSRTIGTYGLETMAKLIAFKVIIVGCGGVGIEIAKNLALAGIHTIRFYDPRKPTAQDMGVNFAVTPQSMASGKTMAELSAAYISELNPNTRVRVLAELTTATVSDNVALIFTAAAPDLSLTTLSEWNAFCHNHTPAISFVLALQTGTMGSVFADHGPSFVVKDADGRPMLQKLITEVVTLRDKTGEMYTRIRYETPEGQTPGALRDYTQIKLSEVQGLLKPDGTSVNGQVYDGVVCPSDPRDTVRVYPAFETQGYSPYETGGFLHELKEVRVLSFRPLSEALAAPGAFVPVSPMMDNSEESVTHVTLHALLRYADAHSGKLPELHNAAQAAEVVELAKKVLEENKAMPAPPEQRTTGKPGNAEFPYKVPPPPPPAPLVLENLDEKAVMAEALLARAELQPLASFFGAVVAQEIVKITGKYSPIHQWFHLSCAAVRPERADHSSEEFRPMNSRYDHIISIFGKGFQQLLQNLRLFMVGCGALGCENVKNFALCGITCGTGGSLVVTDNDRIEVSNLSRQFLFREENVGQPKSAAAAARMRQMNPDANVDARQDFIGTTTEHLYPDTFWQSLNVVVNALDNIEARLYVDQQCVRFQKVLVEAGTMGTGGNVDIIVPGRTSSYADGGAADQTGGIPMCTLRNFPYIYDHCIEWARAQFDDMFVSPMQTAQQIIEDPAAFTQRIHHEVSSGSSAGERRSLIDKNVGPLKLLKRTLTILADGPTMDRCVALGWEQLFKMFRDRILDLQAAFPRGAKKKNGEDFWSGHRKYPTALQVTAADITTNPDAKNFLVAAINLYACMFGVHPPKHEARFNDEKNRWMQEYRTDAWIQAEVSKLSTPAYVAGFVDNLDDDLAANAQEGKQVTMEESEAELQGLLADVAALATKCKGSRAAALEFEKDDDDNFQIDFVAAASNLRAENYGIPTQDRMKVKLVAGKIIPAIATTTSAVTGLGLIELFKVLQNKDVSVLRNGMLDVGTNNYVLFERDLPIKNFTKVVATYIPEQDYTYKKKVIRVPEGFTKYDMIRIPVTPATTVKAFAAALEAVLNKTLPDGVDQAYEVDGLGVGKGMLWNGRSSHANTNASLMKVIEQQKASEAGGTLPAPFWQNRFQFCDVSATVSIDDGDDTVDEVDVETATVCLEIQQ
# [3] = biological target: AMP-activated protein kinase, AMPK (Homo sapiens) (UniProt P54646+O43741+P54619+Q9UGJ0+Q9Y478+Q13131+Q9UGI9); assay: AMP-dependent Kinase enzyme assay. An in vitro enzyme assay that detects ADP turnover that is directly proportional to AMPK activity. This uses naive AMPK that is activated during the assay with MK-8722; assay type: functional; conditions: 30 µM
# [4] = biological target: Sialic acid-binding Ig-like lectin 9 (Homo sapiens) (UniProt Q9Y336); assay: Hs-Siglec9 ALPHAscreen SOP 20170721; conditions: 10 µM
# [5] = system: Trypanosoma cruzi; assay: Trypanosoma cruzi phosphomannomutase and mannose-1-phosphate guanylyltransferase assay; assay type: functional; conditions: 10 µM
# [6] = biological target: T2, Arginase-2, mitochondrial (Homo sapiens) (UniProt P78540); assay: in vitro enzyme assay to detect the production of urea directly proportional to the activity of Arginase II; assay type: functional; conditions: 33.3 µM; also: in the data most compounds retested in dose-response had high values
# T2 sequence (whole entry): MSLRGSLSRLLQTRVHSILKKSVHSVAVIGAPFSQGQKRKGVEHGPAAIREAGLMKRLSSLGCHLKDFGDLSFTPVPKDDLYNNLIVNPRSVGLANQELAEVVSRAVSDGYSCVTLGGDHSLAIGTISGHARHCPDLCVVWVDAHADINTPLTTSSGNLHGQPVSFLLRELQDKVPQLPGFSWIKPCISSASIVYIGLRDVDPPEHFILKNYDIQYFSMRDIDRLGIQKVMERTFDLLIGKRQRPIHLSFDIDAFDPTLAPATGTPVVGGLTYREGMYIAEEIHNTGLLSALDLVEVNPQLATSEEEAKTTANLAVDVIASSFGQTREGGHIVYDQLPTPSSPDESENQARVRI
# [7] = biological target: T3, Proteasome subunit beta (Trypanosoma cruzi) (UniProt O96673); assay: Trypanosoma cruzi proteasome chymotrypsin-like activity (TcProtChymo) assay.; also: in the data most compounds retested in dose-response had high values; assay type: functional; conditions: 9.37 µM
# T3 sequence (whole entry): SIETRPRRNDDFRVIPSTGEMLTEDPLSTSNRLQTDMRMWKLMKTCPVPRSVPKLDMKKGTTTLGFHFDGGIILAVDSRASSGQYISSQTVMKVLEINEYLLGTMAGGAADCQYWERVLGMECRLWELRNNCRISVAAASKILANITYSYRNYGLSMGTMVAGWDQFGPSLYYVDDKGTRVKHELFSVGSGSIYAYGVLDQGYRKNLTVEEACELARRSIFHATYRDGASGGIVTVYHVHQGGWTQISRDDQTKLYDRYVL
# [8] = species on record: Homo sapiens; assay: To identify inhibition of the IFN signalling (Jak-Stat) pathway via expression of an eGFP reporter gene under the control of an IFN-stimulated response element (ISRE) containing MxA promoter.; assay type: functional; conditions: 30 µM
# [9] = biological target: T4, Tyrosyl-tRNA synthetase, putative (Trypanosoma cruzi (strain CL Brener)) (UniProt Q4DSP6); assay: Trypanosoma cruzi tyrosyl tRNA synthetase (TcYRS) _High Tyrosine SOP; assay type: functional; conditions: 30 µM; also: in the data most compounds retested in dose-response had high values
# T4 sequence (whole entry): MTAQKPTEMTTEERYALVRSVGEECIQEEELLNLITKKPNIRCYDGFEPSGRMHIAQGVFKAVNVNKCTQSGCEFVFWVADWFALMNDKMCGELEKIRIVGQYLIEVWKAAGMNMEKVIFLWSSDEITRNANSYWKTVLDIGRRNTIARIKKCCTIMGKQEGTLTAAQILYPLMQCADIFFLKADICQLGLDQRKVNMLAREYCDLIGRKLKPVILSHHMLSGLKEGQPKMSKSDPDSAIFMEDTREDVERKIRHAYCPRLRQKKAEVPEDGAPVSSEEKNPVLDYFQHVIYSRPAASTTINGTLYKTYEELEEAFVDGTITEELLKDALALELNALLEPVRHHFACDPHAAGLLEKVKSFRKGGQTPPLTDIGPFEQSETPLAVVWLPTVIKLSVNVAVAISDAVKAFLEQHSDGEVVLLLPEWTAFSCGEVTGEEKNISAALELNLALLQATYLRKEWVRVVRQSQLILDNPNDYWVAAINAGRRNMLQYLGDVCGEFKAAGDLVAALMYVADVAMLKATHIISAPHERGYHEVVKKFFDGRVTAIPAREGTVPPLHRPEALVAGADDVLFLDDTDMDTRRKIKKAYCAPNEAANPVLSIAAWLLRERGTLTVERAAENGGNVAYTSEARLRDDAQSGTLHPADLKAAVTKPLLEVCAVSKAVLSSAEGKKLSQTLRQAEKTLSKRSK
# [10] = biological target: T4, Tyrosyl-tRNA synthetase, putative (Trypanosoma cruzi (strain CL Brener)); assay: Trypanosoma cruzi tyrosyl tRNA synthetase (TcYRS) SOP; assay type: functional; conditions: 30 µM
# [11] = biological target: Chromo domain-containing protein 1 (Saccharomyces cerevisiae (strain ATCC 204508 / S288c) (Baker's yeast)) (UniProt P32657); assay: ScCHD-1 Enzyme Inhibition Assay; assay type: functional; conditions: 30 µM; also: in the data most compounds retested in dose-response had high values
# Sequence of Chromo domain-containing protein 1 (Saccharomyces cerevisiae (strain ATCC 204508 / S288c) (Baker's yeast)) (P32657 whole entry, the tested form may be a part): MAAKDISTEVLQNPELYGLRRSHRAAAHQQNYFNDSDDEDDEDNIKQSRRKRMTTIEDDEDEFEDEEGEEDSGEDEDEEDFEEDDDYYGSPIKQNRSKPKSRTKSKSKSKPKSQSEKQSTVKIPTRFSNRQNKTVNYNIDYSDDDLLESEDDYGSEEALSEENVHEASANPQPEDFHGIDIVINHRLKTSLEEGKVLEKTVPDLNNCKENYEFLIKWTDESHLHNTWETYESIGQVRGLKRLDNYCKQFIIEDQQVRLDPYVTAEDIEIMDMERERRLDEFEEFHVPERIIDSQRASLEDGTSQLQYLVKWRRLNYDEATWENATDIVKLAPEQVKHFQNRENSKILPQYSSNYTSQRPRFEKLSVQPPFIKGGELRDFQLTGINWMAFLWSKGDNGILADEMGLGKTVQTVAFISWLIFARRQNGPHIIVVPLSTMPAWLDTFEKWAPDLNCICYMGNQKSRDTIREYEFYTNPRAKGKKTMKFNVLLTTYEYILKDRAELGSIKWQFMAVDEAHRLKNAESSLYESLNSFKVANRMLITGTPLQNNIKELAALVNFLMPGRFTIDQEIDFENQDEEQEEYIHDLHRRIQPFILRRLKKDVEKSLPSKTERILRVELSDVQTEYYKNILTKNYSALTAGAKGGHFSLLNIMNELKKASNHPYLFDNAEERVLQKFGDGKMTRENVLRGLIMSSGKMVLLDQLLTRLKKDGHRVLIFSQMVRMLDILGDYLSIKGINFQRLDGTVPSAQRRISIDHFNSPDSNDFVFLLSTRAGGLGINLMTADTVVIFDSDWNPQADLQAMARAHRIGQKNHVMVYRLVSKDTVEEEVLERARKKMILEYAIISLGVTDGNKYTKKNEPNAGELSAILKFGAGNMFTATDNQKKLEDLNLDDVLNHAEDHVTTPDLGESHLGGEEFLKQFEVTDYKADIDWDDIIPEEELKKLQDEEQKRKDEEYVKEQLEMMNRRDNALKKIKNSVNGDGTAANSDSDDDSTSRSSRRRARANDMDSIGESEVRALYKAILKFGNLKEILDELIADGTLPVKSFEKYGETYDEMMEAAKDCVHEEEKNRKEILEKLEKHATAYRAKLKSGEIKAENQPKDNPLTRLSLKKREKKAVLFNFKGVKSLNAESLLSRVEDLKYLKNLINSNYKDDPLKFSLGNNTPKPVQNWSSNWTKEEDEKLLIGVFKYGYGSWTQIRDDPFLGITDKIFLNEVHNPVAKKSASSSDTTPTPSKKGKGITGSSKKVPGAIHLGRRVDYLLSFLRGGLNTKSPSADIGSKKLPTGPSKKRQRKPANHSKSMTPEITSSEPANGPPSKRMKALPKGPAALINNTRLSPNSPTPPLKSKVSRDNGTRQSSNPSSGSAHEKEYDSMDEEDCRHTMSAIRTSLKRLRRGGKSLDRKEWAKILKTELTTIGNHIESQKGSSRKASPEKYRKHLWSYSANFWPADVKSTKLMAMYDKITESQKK
# Sequence of Sialic acid-binding Ig-like lectin 9 (Homo sapiens) (Q9Y336 whole entry): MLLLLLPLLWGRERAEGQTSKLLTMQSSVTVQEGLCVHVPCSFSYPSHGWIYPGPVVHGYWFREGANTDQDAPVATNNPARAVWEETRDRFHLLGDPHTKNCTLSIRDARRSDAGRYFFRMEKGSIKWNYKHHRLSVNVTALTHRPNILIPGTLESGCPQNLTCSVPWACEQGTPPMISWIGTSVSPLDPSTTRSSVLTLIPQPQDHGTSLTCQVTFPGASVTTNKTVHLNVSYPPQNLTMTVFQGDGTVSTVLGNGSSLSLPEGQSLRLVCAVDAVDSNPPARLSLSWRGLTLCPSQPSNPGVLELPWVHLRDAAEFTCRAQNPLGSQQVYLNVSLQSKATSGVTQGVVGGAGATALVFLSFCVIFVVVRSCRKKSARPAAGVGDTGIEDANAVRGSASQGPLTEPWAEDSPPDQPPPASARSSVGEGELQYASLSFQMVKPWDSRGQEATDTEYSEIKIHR
# Sequence of Protein translocase subunit SecA (Escherichia coli (strain K12)) (P10408 whole entry): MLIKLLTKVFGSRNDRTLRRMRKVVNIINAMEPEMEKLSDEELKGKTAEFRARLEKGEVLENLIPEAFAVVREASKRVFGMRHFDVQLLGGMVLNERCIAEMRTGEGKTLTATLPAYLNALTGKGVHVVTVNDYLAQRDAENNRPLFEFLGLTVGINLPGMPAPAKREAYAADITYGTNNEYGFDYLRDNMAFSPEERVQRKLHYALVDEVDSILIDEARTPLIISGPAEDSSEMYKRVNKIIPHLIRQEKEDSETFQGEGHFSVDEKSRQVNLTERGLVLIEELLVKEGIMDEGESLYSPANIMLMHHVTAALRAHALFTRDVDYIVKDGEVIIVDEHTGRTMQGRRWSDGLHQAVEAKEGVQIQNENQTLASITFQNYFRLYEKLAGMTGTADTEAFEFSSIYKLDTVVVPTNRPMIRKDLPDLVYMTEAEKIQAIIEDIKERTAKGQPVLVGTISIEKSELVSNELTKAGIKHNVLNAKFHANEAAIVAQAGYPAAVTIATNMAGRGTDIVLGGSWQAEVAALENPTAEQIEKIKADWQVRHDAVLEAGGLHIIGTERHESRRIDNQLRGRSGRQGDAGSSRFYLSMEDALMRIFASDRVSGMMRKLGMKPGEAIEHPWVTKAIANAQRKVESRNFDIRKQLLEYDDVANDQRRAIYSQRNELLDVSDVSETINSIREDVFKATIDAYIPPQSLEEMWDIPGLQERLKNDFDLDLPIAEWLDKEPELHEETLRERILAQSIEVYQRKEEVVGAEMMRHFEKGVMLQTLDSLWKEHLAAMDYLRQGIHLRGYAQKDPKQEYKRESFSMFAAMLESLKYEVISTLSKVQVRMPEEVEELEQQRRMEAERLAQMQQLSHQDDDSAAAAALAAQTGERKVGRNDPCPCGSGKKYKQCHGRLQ
SMILES,Percent Effect [1],Percent Effect [2],Percent Effect [3],Percent Effect [4],Percent Effect [5],Percent Effect [6],Percent Effect [7],Percent Effect [8],Percent Effect [9],Percent Effect [10],Percent Effect [11]
COc1ccc(Nc2nc3c(C)nn(C)c3c(=O)n2C)c(OC)c1,-1.13%,15.6%,-2.05%,14.5%,6.79%,-12.4%,10.3%,0.301%,8.6%,18.5%,-5.3%
Cc1cccc(CN2CCN(Cc3ccccc3)CC(O)C2)n1 (centres undefined),-1.78%,0%,-4.59%,2.56%,-0.193%,-1.43%,9.14%,4.22%,8.99%,19.5%,-3.04%
CCC(C)NC(=O)N1CCCn2cnc(CO)c2C1 (centres undefined),-0.731%,2.74%,1.02%,5.8%,0.198%,2%,4.54%,6.37%,6.25%,6.17%,1.09%
CC(C)C(=O)NCC(=O)N(C)C1CCCN(CCc2ccccc2)C1 (centres undefined),-2.17%,10.8%,0.942%,15.5%,4.25%,-0.952%,11.9%,-0.751%,3.7%,4.88%,-5.28%
